Laboratory results taken from PubChem BioAssay (NCI).
Compounds without any hit were thinned out: in the full panel of roughly 79,000, 15% have a hit. A number with no mark means an inactive call. Calls of active or inactive are those of the source. Cut-off read from the data, not from the text of the source: active = growth inhibition above about 70%; inactive = the rest.

Key:
[1] = NCI Yeast Anticancer Drug Screen. Data for the rad50 strain (AID 155);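 note: 0% = growth of vehicle-only cultures of the same strain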; conditions: S. cerevisiae rad50 strain growth inhibition, hits give high values
Procedure, shortened: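 Genetically altered yeast (DNA repair pathway); compound treatment; growth inhibition vs vehicle ctrl.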

[2] = NCI Yeast Anticancer Drug Screen. Data for the mec2-1 strain (AID 157); conditions: S. cerevisiae mec2-1 strain, hits give high values
Procedure, shortened: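 Readout is yeast growth inhibition, normalised to vehicle-treated controls, in the mec2-1 strain exposed to compound.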

[3] = NCI Yeast Anticancer Drug Screen. Data for the sgs1 mgt1 strain (AID 161);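 note: 0% = growth of cultures given vehicle only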; conditions: S. cerevisiae sgs1 mgt1 strain, hits give high values
Procedure, shortened: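 Growth of a repair-deficient yeast mutant was monitored after compound treatment and expressed as inhibition relative to vehicle-treated cultures.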

[4] = NCI Yeast Anticancer Drug Screen. Data for the cln2 rad14 strain (AID 165);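 note: 0% = growth equal to vehicle treated cultures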; conditions: S. cerevisiae cln2 rad14 strain, hits give high values
Procedure, shortened: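 Relative to vehicle controls, growth inhibition of compound-treated cln2 rad14 yeast was recorded.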

[5] = NCI Yeast Anticancer Drug Screen. Data for the bub3 strain (AID 167); conditions: S. cerevisiae bub3 mutant strain, hits give high values
Procedure, shortened: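 Yeast carrying a defined mutation is treated with each compound, and growth is compared with that of vehicle-exposed cells to give inhibition.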

[6] = NCI Yeast Anticancer Drug Screen. Data for the mlh1 rad18 strain (AID 175); conditions: S. cerevisiae mlh1 rad18 strain growth inhibition, hits give high values
Procedure, shortened: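 Test agents were incubated with a yeast strain of defined genotype (DNA damage repair defect). Inhibition of growth was derived by comparison with vehicle-exposed cultures.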

[7] = at 5.0 µM (retest, dose inferred, filed as 0.5)
[8] = at 50.0 µM (retest, dose inferred, filed as 5.0)

| Structure (SMILES) | growth inhibition [1, 7] | growth inhibition [1, 8] | growth inhibition ([1]; at 50.0 µM) | growth inhibition [2, 7] | growth inhibition [2, 8] | growth inhibition ([2]; at 50.0 µM) | growth inhibition [3, 7] | growth inhibition [3, 8] | growth inhibition ([3]; at 50.0 µM) | growth inhibition [4, 7] | growth inhibition [4, 8] | growth inhibition ([4]; at 50.0 µM) | growth inhibition [5, 7] | growth inhibition [5, 8] | growth inhibition ([5]; at 50.0 µM) | growth inhibition [6, 7] | growth inhibition [6, 8] | growth inhibition ([6]; at 50.0 µM) |
| --- | --- | --- | --- | --- | --- | --- | --- | --- | --- | --- | --- | --- | --- | --- | --- | --- | --- | --- |
| C/C(=N\NC(=S)NNC(=S)N1CCCc2ccccc21)c1ccccn1 | 3% | 96% (active) | 95.9% (active) | -16% | 96% (active) | 95.7% (active) | 30% | 97% (active) | 96.7% (active) | -23% | 96% (active) | 95.8% (active) | -6% | 97% (active) | 90.7% (active) | 5% | 95% (active) | 95.6% (active) |
| COC(=O)CC1c2cc(OC)c3cccc(OC)c3c2CCC1(C)C(=O)OC (configuration not stated) | 94% (active) | 89% (active) | 45.8% | 94% (active) | 90% (active) | 18.4% | 95% (active) | 95% (active) | 93.2% (active) | 91% (active) | 90% (active) | 73% (active) | 95% (active) | 90% (active) | 77.2% (active) | 94% (active) | 91% (active) | 13.7% |
| COC1OC(=O)CC1C1CC=C2C3CCC4CC(O)CCC4(C)C3CCC21C (configuration not stated) | 1% | 44% | 83.3% (active) | 3% | 85% (active) | 74.4% (active) | -22% | 86% (active) | 95% (active) | -8% | 77% (active) | 62.6% | -9% | 73% (active) | 64.8% | -5% | 92% (active) | 88.4% (active) |
| CCCCCCCCCCN(CCCCCCCCCC)CC(O)c1cc(-c2ccccc2)nc2ccccc12 (configuration not stated) | -1% | 74% (active) | 36.2% | -2% | 34% | 21.9% | -22% | 93% (active) | 38.8% | 0% | 26% | -18.1% | 0% | 58% | 26.9% | 4% | 57% | 55% |
| CC12CCC3C(CCC4CC(O)CCC43C)C1CC1C2=NOC1O (configuration not stated) | 0% | 99% (active) | 25.8% | -2% | 99% (active) | 18.2% | 0% | 99% (active) | 72.2% (active) | -8% | 99% (active) | 21% | -3% | 99% (active) | 73% (active) | -1% | 99% (active) | 56.7% |
| CCSc1c2ccccc2nc2c(OC)ccc(OC)c12 | 3% | 70% (active) | 88.7% (active) | -3% | 23% | 35.4% | -7% | 30% | 63.1% | -7% | -7% | 48.7% | -7% | 20% | 39.4% | -3% | 54% | 90.3% (active) |
| CNC(=O)OCc1c(COC(=O)NC)c(-c2ccc(Cl)c(Cl)c2)n2c1Cc1ccccc1C2 | -18% | 97% (active) | 88.7% (active) | -21% | 98% (active) | 92.2% (active) | -6% | 85% (active) | 88.8% (active) | 8% | 63% | 90.8% (active) | -23% | 97% (active) | 88.1% (active) | -11% | 97% (active) | 87% (active) |
| COc1cccc2c1C(=O)c1c(O)c3c(c(O)c1C2=O)CC(O)(C(C)=O)CC3OC1CC(NCC2(O)OCC(O)C2O)C(O)C(C)O1 (configuration not stated) | 50% | 96% (active) | 88.8% (active) | 34% | 98% (active) | 88.6% (active) | 33% | 98% (active) | 86.8% (active) | 44% | 97% (active) | 87.4% (active) | 34% | 98% (active) | 87.1% (active) | 40% | 96% (active) | 91% (active) |
| Cc1ccc2c(c1)C(O)(c1ccccc1)C(c1ccccc1)C(c1ccccc1)O2 (configuration not stated) | 78% (active) | 83% (active) | 93.9% (active) | 56% | 92% (active) | 94.3% (active) | 69% | 87% (active) | 93.7% (active) | 59% | 62% | 90.4% (active) | 87% (active) | 91% (active) | 89.5% (active) | 66% | 88% (active) | 93.6% (active) |
| CCCCCCCCCCCCCCCC(=O)NCCN(C)C | -2% | 98% (active) | 98.7% (active) | -2% | 99% (active) | 97% (active) | 23% | 98% (active) | 56.8% | -3% | 99% (active) | 88.8% (active) | -5% | 99% (active) | 97% (active) | 1% | 98% (active) | 98.8% (active) |
| CC(C)C[P+](c1ccccc1)(c1ccccc1)c1ccccc1 | 0% | 23% | 62.6% | -3% | 54% | 58.9% | -34% | 9% | 50.6% | -5% | 10% | 49.5% | -7% | 24% | 54.2% | 12% | 45% | 73.9% (active) |
| COC(=O)C(=O)C(/C=N/C(=S)NCCc1ccc(OC)c(OC)c1)=C(/O)c1ccc([N+](=O)[O-])cc1 | 3% | 15% | 0.3% | -5% | -3% | -7.95% | 13% | 1% | 19.4% | 20% | -11% | 30.9% | 6% | -13% | 15.4% | -3% | 8% | -9.7% |
| O.O.O=Cc1cc(Br)cc(Br)c1O.O=Cc1cc(Br)cc(Br)c1O.[Co] | 58% | 99% (active) | 99.2% (active) | 25% | 99% (active) | 96.7% (active) | 37% | 89% (active) | 99% (active) | 15% | 99% (active) | 89.5% (active) | 53% | 99% (active) | 90.5% (active) | 79% (active) | 99% (active) | 99.2% (active) |
| CCN(CC)CC(O)CNc1cc(C)nc(/N=C(\N)Nc2ccc(Cl)c(Cl)c2)n1 (configuration not stated) | 0% | 64% | 88.8% (active) | -21% | 34% | 57.3% | -11% | 54% | 87% (active) | -3% | 19% | 31.7% | -2% | 30% | 34.2% | 12% | 86% (active) | 81.2% (active) |
| Cc1ccc(S(=O)(=O)NCCCOS(=O)(=O)c2ccc(C)cc2)cc1 | 20% | 46% | 22.8% | 16% | 33% | 0.15% | 34% | 65% | 28.9% | 34% | 63% | 29.9% | 37% | 66% | 29.4% | 15% | 53% | 45.9% |
| CC(=O)OCC1OC(OC2C=C(O[Si](C)(C)C)C[C@H]3C(=O)C=CC(=O)[C@@H]23)C(OC(C)=O)C(OC(C)=O)C1OC(C)=O (some centres not stated) | 6% | 96% (active) | 58.6% | 1% | 98% (active) | 59.2% | 2% | 98% (active) | 31.4% | 2% | 88% (active) | 4.5% | 3% | 93% (active) | 15.1% | 3% | 97% (active) | 54.6% |
| O=C(Nc1ccc(Cl)cc1)NS(=O)(=O)c1c(-c2ccccc2)oc2ccccc2c1=O | 14% | 99% (active) | 92.3% (active) | 6% | 98% (active) | 96.3% (active) | 7% | 99% (active) | 95.5% (active) | 15% | 98% (active) | 93.3% (active) | 0% | 97% (active) | 95.3% (active) | 15% | 98% (active) | 95.3% (active) |
| Cc1ccccc1Nc1nc(-c2ccccc2)nc(N)c1N=O | 9% | 98% (active) | 59.2% | 9% | 98% (active) | 43% | 32% | 98% (active) | 72.8% (active) | 13% | 97% (active) | 28.6% | 4% | 97% (active) | 45% | 9% | 97% (active) | 59% |
| c1c2c(cc(-n3nnc4c3CCCCCC4)c1-n1nnc3c1CCCCCC3)CCCCCC2 | 30% | 30% | 89.4% (active) | 26% | 26% | 90.5% (active) | 23% | 23% | 89.5% (active) | 17% | 17% | 91.1% (active) | 7% | 7% | 90.4% (active) | 27% | 27% | 87.3% (active) |
